About 83,000 compounds went through this panel and 20% of them were active in at least one assay; those are over-represented in the sample as a whole.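 Cell lines were cultured in 96-well plates, exposed to a single compound concentration, and assessed for percent growth 48 hours later.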 Unmarked numbers belong to inactive results. Active and inactive are the calls of the source. How the source made its calls: active means growth percent below 10; inactive means the rest.
What follows are compounds tested on MDA-MB-468 breast (assay: NCI-60 one-dose screen, 48 h (100 = growth as untreated, 0 = no growth, -100 = all killed)). Conditions: 10 µM unless noted.

SMILES	growth
O=C1CC(C(F)(F)F)=NN1C(=O)c1nn(-c2ccc(Cl)cc2)cc1O	116%
O/N=C1\CCC2CCCCC2C1 (centres undefined)	105%
COc1cc(Cl)cc(-c2nn(-c3cccc(NC(=O)Nc4cccc(C(F)(F)F)c4)c3)cc2-c2ccncc2)c1	6.89% (active)
CN(C)C(=O)Oc1cccc([N+](C)(C)C)c1	102%
COc1ccc(C(=S)N2CCN(c3ccc(Cl)cc3)CC2)cc1	102%
Cc1ccc(C2SCC(=O)N2NC(=O)c2[nH]c3ccc(F)cc3c2-c2ccccc2)cc1 (centres undefined)	96%
N/C(=N\c1nc2ccccc2s1)NC(=O)Nc1ccccc1Cl	16.6%
COc1cccc(/C(C#N)=C/c2nc3c(N4CCOCC4)nc(Cl)nc3n2C)c1	-63% (active)
CC1Cc2ccccc2O1 (centres undefined)	120%
Cc1c(Cl)cccc1C(=O)Nc1nc2c(s1)CN(C(=O)c1ccc(C(F)(F)F)cc1)CC2	17.7%
CCOC(=O)c1c2c(n3ccc(C)cc13)C(=O)c1ccccc1C2=O	102%
c1cc(CNC23CC4CC(CC(C4)C2)C3)cc(C[N+](Cc2cccc(CNC34CC5CC(CC(C5)C3)C4)c2)(Cc2cccc(CNC34CC5CC(CC(C5)C3)C4)c2)Cc2cccc(CNC34CC5CC(CC(C5)C3)C4)c2)c1 (centres undefined)	-47.1% [42 µM] (active)
O=C(Cn1cc(COc2ncnc3c2cnn3-c2ccccc2)nn1)Nc1cccc2ccccc12	86.5%
O=C(Cc1ccc(F)c(Cl)c1)Nc1cc(C2(C(F)(F)F)CC2)nn1CC1CCCCC1	-13.1% (active)

Source: PubChem BioAssay (NCI)
